Only some compounds are listed: those with a hit (about 3% of all), similar ones and a draw of the others.
ClpP mod = qHTS Assay for Activators of ClpP. Potency, µM (top dose mostly 57.5 µM), for inactives: at the top dose activity change, negative = active. hit rate 1.9% among 340,000. purified B. subtilis ClpP, FRET peptide cleavage, 20 min. ATP-dependent Clp protease proteolytic subunit (Bacillus subtilis (strain 168)), P80244; active = well fitted falling curve with a large enough effect; inconclusive = small, poorly fitted or top-dose-only effect; inactive = no such curve, though single readings can be large or run the other way; also: potency is read from the fitted curve at half-maximal effect; the source files actives as falling curves though it sought activators and does not explain the sign; nearly all actives have a fitted effect of over 65% in size
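Purified B. subtilis ClpP, 10 microg/mL final in Tris/HCl pH8 with KCl, BSA, glycerol and Tween-20, cleaved an Abz/nitrotyrosine-quenched decapeptide. Fluorescence (ex 320, em 430) was read at 0 and 20 min at room temperature. Delta was normalized to 5.8 microM ADEP and DMSO/no-enzyme controls.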
LDHA block = qHTS assay for inhibitors of human lactate dehydrogenase; activity change, % (values are at about 110 or 230 µM); purified LDHA, NADH/diaphorase-resazurin fluorescence; stronger effect = lower value; hit rate 0.15% among 480,000; in the data active = activity change below about -30%; inconclusive = mostly about -25% to -30%;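 also: plate controls were DMSO wells for no effect and wells without enzyme for full effect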
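Enzyme activity of human lactate dehydrogenase 5 (2 nM; 0.06 mM NADH, 0.2 mM pyruvate, 5 min, RT) is measured via a resazurin/diaphorase fluorescence readout of residual NADH.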
ALOX12 inh = Primary qHTS assay for inhibitors of human arachidonate 12S-lipoxygenase (ALOX12): Round 2; Polyunsaturated fatty acid lipoxygenase ALOX12 (Homo sapiens), P18054; purified 12hLO, xylenol orange hydroperoxide absorbance; Potency, µM (titrated, usually from 108 µM), for inactives: at the highest dose activity change, negative = inhibition, usual class: inhibitors; hit rate 1.1% among 580,000; AID 1671190, 2021; active = well fitted inhibition curve with a large enough effect; inconclusive = small, poorly fitted or top-dose-only effect, or another doubt; inactive = no such curve, though single readings can be large or run the other way; also: potency is read from the fitted curve at half-maximal effect; % is scaled to controls: 0 for no effect and ±100 for the full control effect
Target sequence (P18054 whole entry, looked up): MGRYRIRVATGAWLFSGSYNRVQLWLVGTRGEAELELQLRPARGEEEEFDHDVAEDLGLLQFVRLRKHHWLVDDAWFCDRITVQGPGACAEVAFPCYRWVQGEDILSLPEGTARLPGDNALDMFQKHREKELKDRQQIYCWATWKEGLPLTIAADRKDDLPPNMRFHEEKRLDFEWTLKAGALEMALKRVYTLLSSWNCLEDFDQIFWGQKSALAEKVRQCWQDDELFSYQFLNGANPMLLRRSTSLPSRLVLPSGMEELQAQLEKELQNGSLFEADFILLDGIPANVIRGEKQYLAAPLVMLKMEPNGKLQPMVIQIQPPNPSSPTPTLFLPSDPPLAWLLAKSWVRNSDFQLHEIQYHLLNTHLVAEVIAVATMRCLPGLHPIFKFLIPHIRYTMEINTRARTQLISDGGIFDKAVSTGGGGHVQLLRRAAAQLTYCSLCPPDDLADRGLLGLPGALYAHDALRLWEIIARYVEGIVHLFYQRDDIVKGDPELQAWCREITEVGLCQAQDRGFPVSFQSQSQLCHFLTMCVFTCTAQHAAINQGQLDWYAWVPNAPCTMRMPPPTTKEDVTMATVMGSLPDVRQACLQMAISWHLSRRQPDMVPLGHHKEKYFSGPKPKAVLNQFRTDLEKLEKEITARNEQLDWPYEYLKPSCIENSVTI
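Hydroperoxide product was detected by ferrous iron/xylenol orange as the 573 to 405 nm absorbance ratio. Arachidonic acid at 40 uM (final) was turned over for 30 min at room temperature by 150 nM human 12hLO, pH 7.0 Hepes buffer, after 15 min compound preincubation.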
KCNH2 3.1 inh = qHTS for Inhibitors of KCHN2 3.1: Mutant qHTS | Potassium voltage-gated channel subfamily H member 2, brain isoform KCNH2 3.1 (human) | U2OS KCNH2 3.1, thallium flux FluxOr; stronger effect = lower value | activity change, % (tested at about 1.8 µM) | hit rate 0.95% among 340,000;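 active = maximum activity change below -70%; inconclusive = maximum activity change from -70% to -50%; inactive = maximum activity change above -50%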;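 also: thallium influx rate constant from kinetic fluorescence after stimulation buffer; % is scaled to controls: 0 for no effect and ±100 for the full control effect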
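Kinetic fluorescence (2 min after stimulation buffer) measures Tl+ influx through KCNH2 3.1 expressed by viral transduction in U2OS cells; the rate constant is normalized against DMSO controls serving as positive and negative references.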
Chronic BCR inh = qHTS Assay to Find Inhibitors of Chronic Active B-Cell Receptor Signaling; Potency, µM (highest dose often 46.1 µM), for the others: top-dose activity change, negative = inhibition, actives largely listed as inhibitors; ABC-DLBCL IkBa-CBG/CBR reporter, luminescence ratio, 4 h; hit rate 0.05% among 340,000; active = well fitted inhibition curve with a large enough effect in the signal ratio, with a control signal flat, not every such curve was filed as active; inconclusive = small, poorly fitted or top-dose-only effect, or effect the other way, or a change in a side signal; the % refers to the signal ratio;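 also: potency is read from the fitted curve at half-maximal effect; plate controls were basal doxycycline-induced cells for no effect and cells given 10 µM MG132 for full effect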
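TMD8 ABC-DLBCL cells carrying doxycycline-inducible green luciferase fused to IkappaBalpha plus unfused red luciferase were exposed to compounds (up to 46 uM) for 4 hrs at 37C. Activity came from the overlap-corrected green/red luminescence ratio.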
hERG WT inh = qHTS for Inhibitors of KCHN2 3.1: Wildtype qHTS. Voltage-gated inwardly rectifying potassium channel KCNH2 (Homo sapiens), Q12809. U2OS, BacMam KCNH2, thallium flux FluxOr; stronger effect = lower value. activity change, % at 1.84 µM. hit rate 0.37% among 340,000;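 active = maximum activity change below -70%; inconclusive = maximum activity change between -70% and -50%; inactive = maximum activity change above -50%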; also: % is scaled to controls: 0 for no effect and ±100 for the full control effect
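U2OS cells were transduced with wild-type KCNH2 virus (2.03 x 10^8 / mL) for 4 h at room temperature, then cultured overnight at 37 C. Thallium flux was read with FluxOr dye. Rate constants were normalized to DMSO controls.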
* marks the source's active call; other numbers are inactive results; ? = inconclusive; . = no result shown; [ ] = another dose, or the depositor's remark.

SMILES	ClpP mod	LDHA block	ALOX12 inh	KCNH2 3.1 inh	Chronic BCR inh	hERG WT inh
NC(=S)NN=Cc1ccc(-c2ccc(S(=O)(=O)Nc3ncccn3)cc2)o1	-3%	-8	?	-11	1%	0
Cc1ccc(-c2cc(C(=O)NCCc3ccc(S(N)(=O)=O)cc3)c3ccccc3n2)cc1	4%	-16	1%	-6	2%	2
COC(=O)c1ccc2c(c1)C(C)(C)C(/C=C/c1ccc(OC)c(OC)c1OC)=[N+]2C	?	-8	2.5µM*	0	-1%	-26
CCC1(c2ccc(F)cc2)NC(=O)N(CC(=O)Nc2ccc(-c3nc4ccc(C)cc4s3)cc2)C1=O (stereo not drawn)	7.9µM*	-6	-11%	-14	13%	-5
O=C(Cn1nc2c(cc1=O)CCCC2)Nc1ccc(Br)cc1F	.	2	?	.	.	.
O=C(C=Cc1ccco1)c1ccco1	-4%	4	8.9µM*	13	.	4
Cc1cc(N2CCN(c3nc(-c4ccc([N+](=O)[O-])cc4)cs3)CC2)c2ccccc2n1	.	1	3%	-124*	5%	-122*
Oc1ccc(CNCc2ccccc2F)c2cccnc12	.	17	.	.	.	.
CC(C)c1ccc2nc(N)sc2c1	.	-7	0%	21	?	11
Cc1ccc(C(=O)NCCn2c(C)cc3ccccc32)cc1	.	-11	-7%	.	.	.
Cc1ccc(-n2nc(CO)c(C(=O)NCCC(C)C)n2)cc1C	?	-9	-16%	.	.	.
COc1ccc(C(=O)Cn2cnc3ccccc3c2=O)cc1	.	1	?	16	?	5
O=[N+]([O-])c1ccc(S(=O)(=O)NCCN2CCOCC2)cc1	.	5	-3%	5	-23%	22
Cc1ccc(Cl)cc1NC(=S)NCCSc1ccc(Cl)cc1	.	5	35µM*	.	.	.
CCc1ncc2c(=O)n(Cc3ccc(OC)cc3)ccn12	.	.	26%	.	.	.
CC(C)CCOc1ccc(/C=C(/CC(=O)O)c2nc3ccccc3s2)cc1	.	3	?	.	.	.
CCCNC(=O)/C=C/c1ccc(C(C)C)cc1	0%	3	?	-4	?	2
CSc1c[n+]2c(n1C)CCC2	1%	-34*	45µM*	13	0%	1
COc1ccc(CN2CCCN(S(=O)(=O)c3ccc(Br)cc3)CC2)cc1	.	1	-14%	-102*	0%	-126*
CC(=O)Nc1ccc(C(=O)OCC(=O)Nc2ccc(N3CCOCC3)cc2)cc1	-2%	0	5%	-3	4%	2
Cc1ccc2[nH]c3c(=O)n(CCCN4CCOCC4)cnc3c2c1	14µM*	-5	0%	-27	23%	5
O=C1CCCC2=C1C(c1ccco1)Nc1ccc3ccccc3c12 (stereo not drawn)	35µM*	16	14%	6	0%	-11
CCOC(=O)C1=C(Cc2ccc(OC)cc2)C(=O)c2ccccc2C1=O	2%	49	.	-9	?	-14
O=C(NCCCO)c1c(O)c2cccc3c2n(c1=O)CCC3	?	1	.	-3	0%	-3
Cc1ccc(Sc2ccc(CO)cc2[N+](=O)[O-])cc1	.	-8	?	7	-2%	2
SMILES	ClpP mod	LDHA block	ALOX12 inh	KCNH2 3.1 inh	Chronic BCR inh	hERG WT inh
CC(C)c1ccc2oc(-c3cc(N)ccc3O)nc2c1	2%	0	?	-4	?	-3
CN1N=C2c3ccccc3CCCC2C1c1ccc(F)cc1 (stereo not drawn)	.	4	40µM*	-3	8%	0
CC(C)Cn1cnc2c1c(=O)n(CC(=O)Nc1ccc3c(c1)OCCO3)c(=O)n2CC(C)C	.	-3	-2%	.	.	.
O=C(c1cc(Sc2cccc(Cl)c2)nc2ccccc12)N1CCN(c2ccccn2)CC1	.	-9	-10%	-6	0%	1
Cc1ccc2[nH]c3c(=O)n(CCc4cnc[nH]4)cnc3c2c1	16µM*	-6	0%	2	?	7
CN(C)CCN(Cc1cc2cc3c(cc2[nH]c1=O)OCO3)C(=S)NCC1CCCO1 (stereo not drawn)	.	1	0%	-4	15%	5
CN(C)S(=O)(=O)N1CCc2nc3cc(-c4ccccc4)[nH]n3c(=O)c2C1	.	.	6%	.	.	.
O=C(O)c1cc(S(=O)(=O)O)ccc1O	20µM*	-5	?	-4	0%	12
CCOC(=O)C1(CCOc2ccccc2)CCN(Cc2ccc(-n3cccn3)cc2)CC1	-2%	2	-15%	-108*	?	-130*
COc1cc(/C=C(\C#N)C(=O)c2ccccc2)ccc1OCc1ccccc1	.	-1	-25%	.	.	.
COc1ccc(-c2c(-c3ccccc3OC)sc3ccccc23)cc1OC	28µM*	0	3%	11	9%	-20
COc1ccc(C(=O)/C(=C\c2ccc(C)o2)c2nc3ccccc3o2)cc1	.	7	?	.	.	.
COc1ccc(C(=O)Nc2oc(-c3ccccc3)c(-c3ccccc3)c2C#N)cc1	?	0	0%	-70*	17%	0
Cc1ccc2[nH]c3nc(NN)nnc3c2c1	28µM*	-8	?	-5	?	9
COc1cccc(C(=O)Nc2ccc3c(c2)C(=O)N(CC2CCCO2)C3=O)c1 (stereo not drawn)	0%	2	0%	-6	?	-1
Cc1ccc(-c2cc(C(=O)Nc3ccc(C#N)cc3)c3ccccc3n2)o1	.	4	13µM*	.	.	.
COc1ccc(/C=C/C(=O)Nc2nc(C)cc(C)n2)cc1OC	35µM*	3	0%	9	?	1
CC#Cc1cc2c(cc1O)CCC1C2CCC2(C)C(O)CCC12 (stereo not drawn)	1%	21	45µM*	11	.	6
Clc1ccc(Cl)c(OCCCCN2CCCCC2)c1	0%	-23	?	-158*	-5%	-137*
CC(C)CC1=C/C(=C/c2ccc(-c3ccccc3)o2)C(=O)O1	25µM*	2	13µM*	-20	-1%	-3
Cc1cccn2cc(-c3ccc(F)cc3)nc12	18µM*	-12	0%	28	-10%	23
Cc1cccnc1NC(=O)c1ccc(NS(=O)(=O)/C=C/c2ccccc2)cc1	2%	-1	-12%	-7	?	-6
O=C1C=C(c2cccc(Cl)c2O)C[C@@H](c2ccc(Cl)cc2)C1	-4%	6	11µM*	-7	?	3

From PubChem BioAssay
